Bioassay records deposited in PubChem by several laboratories.
Sampled rows, rich in hits. Any-hit rate of the full collection: about 1.9%.
Vif imaging: blocks HIV Vif function. HEK293T cells, Vif self-association by quenched fluorescence, imaging, 24 h. inhibition, % at 7.49 µM. 340,000 tested, 0.35% active; in the data active means inhibition above about 50%, passing the limit was not always enough
dFosB activator: enhances mouse delta FosB homodimer DNA binding; AID 493131; purified delta FosB, TAMRA-CDK5 oligo fluorescence polarization; percent of positive-control signal above neutral wells; 340,000 tested, 0.99% active; P13346; activation, % at 25 µM;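 active means mean activation above about 17%, with every replicate also reaching it, limit read from the data, passing the limit was not always enough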
Target sequence (P13346 whole entry, looked up): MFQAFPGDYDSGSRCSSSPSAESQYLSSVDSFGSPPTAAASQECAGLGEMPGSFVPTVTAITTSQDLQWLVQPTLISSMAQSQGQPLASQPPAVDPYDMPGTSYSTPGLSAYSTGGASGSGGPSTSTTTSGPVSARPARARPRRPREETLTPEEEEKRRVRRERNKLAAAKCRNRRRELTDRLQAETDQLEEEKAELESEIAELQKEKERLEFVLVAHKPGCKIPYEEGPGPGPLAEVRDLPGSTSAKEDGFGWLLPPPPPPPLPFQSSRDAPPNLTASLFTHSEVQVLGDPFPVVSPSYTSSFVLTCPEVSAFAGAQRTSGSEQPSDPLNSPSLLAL
GSIS activator: primary screen for activators of insulin secretion dependent on glucose, INS-1E cells, GLuc reporter luminescence. INS-1E GLuc reporter insulin secretion, 2-3 h. activation, % at 16.6 µM. 370,000 tested, 0.61% active. AID 743287;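 active means lowest replicate activation of at least 40%, so every replicate reaches that level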
Bfl-1 A1 inh: inhibitors of the anti-apoptotic protein A1, read as caspase activation. MEF A1-2A-BIM cells, Caspase-Glo 3/7 luminescence, 3 h; percent of clofoctol response, vehicle zero. caspase activation, % (no concentration beside the values). 330,000 tested, 0.066% active;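 active means over half of replicate activation scores above 10%, or exactly half above 10 with the replicate mean above 10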
Neddylation inh: blocks human cullin neddylation; P61081+Q13564; TR-FRET cullin neddylation, biochemical; inhibition, % at 25 µM; 360,000 tested, 0.58% active; AID 651699; in the data active means inhibition above about 36%
Hits are given with their value.

Screening COc1ccc(C2C(C#N)=C(C)NC3=C2C(=O)CC(C)(C)C3)cc1 (stereo unspecified) returned Vif imaging inactive, dFosB activator inactive, Bfl-1 A1 inh inactive and Neddylation inh 42.
Screening Cc1ccccc1CN(C)Cc1cc(=O)oc2c(C)c(C)ccc12 returned Vif imaging inactive, dFosB activator inactive, GSIS activator 93, Bfl-1 A1 inh inactive and Neddylation inh inactive.
For O=C(C1CCCCC1)N1[C@@H](CO)[C@@H](c2ccccc2)C12CN(Cc1ccc(F)cc1)C2 the results were GSIS activator inactive.
`Cc1ccc(CNC(=O)C(=O)NCC2OCCN2C(=O)c2ccc3c(c2)OCO3)cc1` (stereo unspecified) gave Vif imaging inactive, dFosB activator 17, GSIS activator inactive, Bfl-1 A1 inh inactive and Neddylation inh inactive.
For Cc1ccc(-c2nn3c(C)nnc3c3ccccc23)cc1S(=O)(=O)NCc1ccccc1 the results were Vif imaging 87, dFosB activator inactive, GSIS activator inactive, Bfl-1 A1 inh inactive and Neddylation inh inactive.
CCOc1ccc(/C=N/NC(=O)c2nnn(-c3nonc3N)c2-c2ccc(OCC)cc2)cc1 was read as Vif imaging inactive, dFosB activator inactive, GSIS activator inactive, Bfl-1 A1 inh inactive and Neddylation inh inactive.
`O=C(Nc1ccc(C(F)(F)F)cc1)c1ccc(NC(=O)C2CCCO2)cc1` (stereo unspecified) gave Vif imaging inactive, dFosB activator 17, Bfl-1 A1 inh inactive and Neddylation inh inactive.
Screening O=C1c2ccccc2C(Nc2ccc(S(=O)(=O)N3CCOCC3)cc2)N1c1ccccn1 (stereo unspecified) returned Vif imaging 52, dFosB activator inactive, GSIS activator inactive, Bfl-1 A1 inh inactive and Neddylation inh inactive.
Cc1ccc(-c2cc(C(F)(F)F)n3nc(C(=O)NCCCn4ccnc4)cc3n2)cc1C was read as Vif imaging inactive, dFosB activator inactive, GSIS activator inactive, Bfl-1 A1 inh inactive and Neddylation inh 44.
CCOc1ccc2nc(NC(=O)Cn3[nH]c(=O)c4ccccc4c3=O)sc2c1 was read as Vif imaging inactive, dFosB activator inactive, GSIS activator inactive, Bfl-1 A1 inh inactive and Neddylation inh inactive.
CSc1nnc2c3cc(C)ccc3n(Cc3ccccc3)c2n1 was read as dFosB activator inconclusive, GSIS activator 140, Bfl-1 A1 inh inactive and Neddylation inh inactive.
Screening Cc1cccc(Nc2nc3c(S(=O)(=O)c4ccccc4)nnn3c3ccccc23)c1 returned Vif imaging inactive, dFosB activator inactive, GSIS activator inactive, Bfl-1 A1 inh 7.4 and Neddylation inh inactive.
Screening Cc1ccc(-c2[nH]ncc2/C=N/n2c(COc3ccccc3C)nc3ccccc3c2=O)cc1 returned Vif imaging inactive, dFosB activator inactive, GSIS activator 197, Bfl-1 A1 inh inactive and Neddylation inh inactive.
C[C@@H]1CN([C@@H](C)CO)S(=O)(=O)c2ccc(C#Cc3ccccn3)cc2O[C@@H]1CN(C)Cc1ccccc1 was read as GSIS activator inactive.
Screening CCN1[C@@H]2c3ccc(/C=C/c4ccccc4)c(=O)n3C[C@H]1[C@H](CO)[C@H]2C(=O)NCc1ccccn1 returned GSIS activator inactive.
Screening Cc1ccc(-c2nn3c(C)nnc3c3ccccc23)cc1S(=O)(=O)NCCN1CCOCC1 returned Vif imaging inactive, dFosB activator inactive, GSIS activator inactive, Bfl-1 A1 inh inactive and Neddylation inh inactive.
`C[C@@H]1CN([C@H](C)CO)C(=O)c2cc(C3=CCCCC3)cnc2O[C@H]1CN(C)C(=O)CN1CCOCC1` gave GSIS activator 171.
`C[C@@H]1CN([C@@H](C)CO)C(=O)c2cc(C#C[C@@H](C)O)cnc2O[C@@H]1CN(C)C(=O)Cc1ccccn1` gave GSIS activator inactive.
For S=C1NC2(CCCCC2)NN1c1ccccc1 the results were Vif imaging inactive, dFosB activator inactive, GSIS activator inactive, Bfl-1 A1 inh inactive and Neddylation inh inactive.
`O=C(CCn1ccc2cc(S(=O)(=O)N3CCCC3)ccc21)NCc1ccccc1` gave Vif imaging inactive, dFosB activator inactive, GSIS activator inactive, Bfl-1 A1 inh inactive and Neddylation inh inactive.
Screening O=c1ccc2ccc(OCc3nnc(-c4ccccc4Br)o3)cc2o1 returned Vif imaging inactive, dFosB activator inactive, Bfl-1 A1 inh inactive and Neddylation inh inactive.
